Hit rate of the full screen: of about 69,000 compounds, about 8,600 (12%) showed an effect of 50% or more. This is one part of a sample in which strong results are shown more often than they occur.

The test system of this test is Plasmodium berghei. Nature of the test: Screen against P. berghei liver stage (PbLuc), transformed with Luciferase, at 10uM. Type of test: functional, HepG2. Particulars: tested at 10 uM.
In the case of `COc1ccccc1C1(CNCc2ccc([S+](C)[O-])cc2)CC1` (stereo not drawn), the INHIBITION is on record as 1.41%.
For `COc1ncccc1-c1ncccc1NC(=O)C(C)C`, the INHIBITION was 24.3%.
To `Cc1cc(C[C@@H]2CCC[C@H]2NCc2cc(F)ccc2F)on1` belongs -1.85%; to `COCCc1noc(CN2CCc3nn(C(C)C)c(=O)cc3C2)n1`, 48.2%.
Next, `CCCNC(=O)c1nc2c(o1)CN(C(C)=O)C2`: -0.388%; `NCC1CCCCN1Cc1cc(O)c2cccc(F)c2n1` (stereo not drawn): 44.7%.
To `Cc1ccc(CN2C[C@@H]3CCCO[C@@H]3[C@H](N(C)Cc3ccco3)C2)s1` belongs -15.1%.
Take `Cc1ccccc1CN1C[C@@H]2COC[C@]2(CNC(=O)C2CCC2)C1`: the INHIBITION is reported as 43%.
With `CC(=O)N(Cc1noc(C2CC2)n1)C1CCN(CC(=O)NC2CC2)C1` (stereo not drawn), the INHIBITION is -11.9%.
Take `O=C(CC1CCCC1)N1CCC(c2cc3ncccc3c(O)n2)CC1`: the INHIBITION is listed as -2.11%.
To `COc1cccc(SCC(=O)N2CCC(N3CCCC(O)C3)CC2)c1` (stereo not drawn) belongs 64.9%; to `Cc1nc(CN2CCc3nn(C)c(=O)cc3C2)oc1C`, -3.7%.
For the compound `CC(C)N(Cc1ccccc1)Cc1nnsc1Cl`, the INHIBITION was determined as -37.8%.
As for `COC(=O)C(C)(C)NC(=O)C1CC(=O)N(CC(C)C)C1` (stereo not drawn), the INHIBITION came out at -22.1%.
As to `CN(CCC(=O)N1CCc2sccc2C1)Cc1cnn(C)c1`, the INHIBITION is 19.2%.
To `CN(C)CCNC(=O)Cc1cccc(I)c1` belongs 1.75%; to `CN(C)c1nccc(N2CCO[C@H]3CN(Cc4ccsc4)C[C@H]32)n1`, 65.1%.
Consider `Cc1cccc(CNC2(CCO)CCOCC2)c1C`, for which the INHIBITION came to 27.3%.
Next, `N#Cc1ccc(CC(=O)N2CCC(Nc3cccnn3)CC2)cc1`: -3.7%; `CCC1CN(C(=O)c2ccc(O)cn2)CCC(=O)N1Cc1ccccc1` (stereo not drawn): 66.8%.
As for `O=C(NCC1CC1)C1CCC2(CCN(C(=O)c3ccccn3)CC2)O1` (stereo not drawn), the INHIBITION was -3.44%.
Take `CN(C)c1ncccc1CNS(=O)(=O)c1cc(F)cc(F)c1`: the INHIBITION was -10.1%.
As for `CC(C)c1nn(C)c(N(C)C)c1CNC1CCc2cc(F)ccc21` (stereo not drawn), the INHIBITION worked out at -25.3%.
On to `CC(C)c1nc(CNC2CCCN(c3cccnn3)C2)no1` (stereo not drawn), for which the INHIBITION is 78.2%.
With `Fc1ccccc1CN1CCCN(c2ccc3cc[nH]c3n2)CC1`, the INHIBITION was 70.4%.
For `CC(C)c1cc(CN(C)C(=O)CN2CCC(C(N)=O)CC2)no1`, the INHIBITION stood at 12.7%.
Turning to `CC(=O)N1CCC1c1cc(N2CCSCC2)nc(C)n1` (stereo not drawn), the INHIBITION is recorded as 29.5%.
To `O=C(Cc1ccsc1)N1CCn2cc(CN3CCCC3)nc2C1` belongs -63.2%; to `Cc1ccc(C(=O)N2CCCN(Cc3cccs3)CC2)n1C`, 6.683%.
As to `CCNc1ncc(C(=O)NC2CCSC2)cn1` (stereo not drawn), the INHIBITION was 37.7%.
As to `CC(Cc1ccccc1F)C(=O)Nc1ccc(OCCC(N)=O)cc1` (stereo not drawn), the INHIBITION is listed as -8.92%.
Next, `CCN(CC1CCCO1)C(=O)NCCNC(=O)c1ccccc1F` (stereo not drawn): 34.5%.
Next, `Cc1cccc(C(=O)N2CCCn3c(CN4CCCCC4)nnc3C2)c1`: 25.2%.
Next, `FC(F)(F)c1[nH]nc2c1CN(Cc1ccccc1)CC2`: 84.2%; `Cc1nc[nH]c1CN1CCc2nc3scc(C)c3c(=O)n2CC1`: 26.8%.
As for `COc1cc(N2CC[C@@H]3O[C@H](C(=O)NCC4CC4)C[C@@H]32)ncn1`, the INHIBITION turned out to be -22.1%.
With `CS(=O)(=O)c1cc(NC(=O)COc2ccccc2F)cc(C(=O)O)c1`, the INHIBITION was 1.98%.
To `COc1ccc(C(=O)NC(CC(=O)O)c2cccs2)c(OC)c1` (stereo not drawn) belongs -5.25%; to `COCCN1CCCn2c(nc(CNC(=O)COC)cc2=O)C1`, 31.2%; to `Cc1nc(C2CCCN(C(C)C)C2)sc1Br` (stereo not drawn), 11.8%.
With `CC(CCc1ccccc1F)C(=O)NS(=O)(=O)N(C)C(C)C` (stereo not drawn), the INHIBITION is 80.9%.
To `Cc1cccc(CO[C@@H]2CC[C@H]3[C@H]2OCCN3Cc2nccs2)n1` belongs -44.2%; to `CCc1ccccc1Nc1noc2c1CN(C(=O)C1CCCO1)CC2` (stereo not drawn), -9.32%.
On to `COCC1CCN(C(=O)c2cn(Cc3ccccc3C(F)(F)F)nn2)C1` (stereo not drawn), for which the INHIBITION turned out to be -49.3%.
Consider `Cc1cc(C)nc(Nc2cncc(C3CCCN(S(C)(=O)=O)C3)n2)n1` (stereo not drawn), for which the INHIBITION is 29.2%.
To `CCOCCN1CCC(c2cnccn2)CC1` belongs 32.7%.
To `CNC(=O)c1cn2cc(-c3ccc(F)cc3)n(CC=C(C)C)c(=O)c2n1` belongs 69.3%.
To `CC(C)CC(C#N)NC(=O)CCNC(=O)C(C)(C)C` (stereo not drawn) belongs 55.5%; to `O=C(Cc1cccs1)N1Cc2nc(CN3CCCC3)oc2C1`, 30.5%; to `COCCOCC(=O)N1CCC(O)(c2ccc3nc(C)ccc3c2)CC1`, -18.5%.
In the case of `c1cncc(OC2CCN(CCn3cc4ccccc4n3)CC2)c1`, the INHIBITION came to 50.8%.
As to `CN(C)c1ncc2c(n1)C1(CCN(CC3CC3)C1)COC2` (stereo not drawn), the INHIBITION is reported as 46.8%.
For the compound `CN1CCN(c2ccc(F)cc2NC(=O)NCc2ccon2)CC1`, the INHIBITION is listed as 51.6%.
Regarding `CCOc1ccc(S(=O)(=O)N(CCOC)Cc2ccoc2)cc1F`, the INHIBITION is -17.7%.
In the case of `COc1ccc(Cl)cc1NCCC(=O)NCCNc1cnccn1`, the INHIBITION is listed as 14.4%.
With `O=C(NCCOCC(F)(F)F)c1ccc(-c2ccccc2)[nH]c1=O`, the INHIBITION was 14.4%.
Next, `CNC(=O)[C@@H]1[C@@H](c2ccccc2)CN2CCN(Cc3cc(C)no3)C[C@H]12`: 31.3%.
Take `O=C(Nc1ccccc1OCCc1ccccn1)N1CCOCC1`: the INHIBITION is -98.1%.
Next, `CC(C)c1nccc(CN(C)Cc2cnn(-c3ccccc3)c2)n1`: 51.7%; `CCCN1CCc2nc(N3CCOCC3)nc(NC(C)C)c2C1`: 69.3%; `CCN(C)[C@H]1CN(C(=O)c2cccc(N3CCS(=O)(=O)CC3)c2)C[C@@H]1O`: 8.74%.
Next, `COCCC(=O)N1CCN(CC(C)C)c2nc(C)ccc2C1`: 7.24%; `CC(C)CS(=O)(=O)NC(=O)c1ccc2c(c1)ncn2C`: -57.9%.
Next, `CC(C)N1CCO[C@@H]2CN(C(=O)NCc3ccccc3)CC[C@@H]2C1`: 32.1%; `COC[C@]1(O)CCN(C2CCN(c3ccc(OC)cc3)CC2)CC1(C)C`: 23.9%; `O=C(NCc1ccccc1CN1CCC(O)CC1)Nc1ccccc1`: 40.2%.
Consider `CCNC(=O)[C@@H]1C[C@H](N)CN1C(=O)C1(c2ccc(OC)cc2)CCCC1`, for which the INHIBITION worked out at -12.7%.
Next, `Cc1cccc2nc(C(=O)N3CCC4(CCC(=O)N(C)C4)CC3)c(F)n12`: 33.4%.

The values are drawn from ChEMBL document CHEMBL4513216, “Probing the Open Global Health Chemical Diversity Library for Multistage-Active Starting Points for Next-Generation Antimalarials” (ACS Infect Dis, 2020).
